Bioassay records from PubChem.
BJeLR lethal – kills HRASV12-expressing BJeLR cells; BJeLR (HRASV12) viability, CellTiter-Glo ATP luminescence, 48 h; inhibition, % (test concentration not listed); hit rate 0.17% among 300,000; AID 1554; in the data active means inhibition above about 50%
SARS 3CLpro inh – SARS-CoV 3CLpro protease inhibition; inhibition, % at 6 µM; P0C6X7; hit rate 0.14% among 290,000; recombinant SARS-CoV 3CLpro, quenched FRET peptide cleavage; in the data active means inhibition above about 12%
SSB-PriA inh – inhibitors of Klebsiella pneumoniae PriA binding to SSB C-terminal tail. AlphaScreen SSBct-PriA binding, biotinylated peptide. inhibition, % at 33 µM. hit rate 0.6% among 430,000; in the data active means inhibition mostly above about 37%, no sharp cut-off; inactive means mostly below about 20%;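 further: plate controls were negative control peptide for no effect and reference peptide for full effect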
The depositor's hits bear a star; i = inactive; . = not tested or not shown; ! = not active in a repeat. A selection: hits, their analogues and other compounds. The true share with any hit is near 0.78%.

SMILES	BJeLR lethal	SARS 3CLpro inh	SSB-PriA inh
O=[N+]([O-])c1cc(F)c(N2CCc3ccccc3C2)cc1N1CCCC1	.	.	52
CC(=O)c1cccc(NC(=O)Cn2c(=O)n(Cc3cccnc3)c(=O)c3ncccc32)c1	.	.	-1
Nc1nc(-c2ccccn2)nc(N)c1Cc1ccc(Cl)cc1Cl	10	-1	54*
COc1cc2c(cc1OC)CN(C(=O)Cc1c(C)[nH]c(=O)[nH]c1=O)CC2	.	.	-15
CC1=C(C(=O)Nc2nccs2)C(c2ccc(Cl)cc2)n2ncnc2N1 (stereo unspecified)	.	.	-16
COCCN(CCOC)C(=O)NC(=O)c1ccc(Cl)cc1	.	.	10
Cc1cc(=O)n(CC(=O)NCc2ccc3c(c2)OCO3)c(N)n1	.	.	-8
CCOC(=O)c1ccc2c(c1)n(CC)c(/C=C/N(C)c1ccccc1)[n+]2CC	9	-3	-7
O=C(CSc1nc(-c2cccc(Cl)c2)[nH]c1-c1ccccc1)NCc1ccco1	.	.	-3
O=C(Nc1ccc(Nc2ccc(-n3cccn3)nn2)cc1)Nc1cccc(F)c1	.	.	36*
CCc1nnc(C2CCN(C(=O)c3cc(Cl)ccc3OC)CC2)s1	.	.	-1
CCCCCCCCn1c(NS(=O)(=O)c2ccc(Cl)cc2)c(S(=O)(=O)c2ccc(C)cc2)c2nc3ccccc3nc21	.	.	52
CS(=O)(=O)N1CCN(c2ccc(-c3ccccn3)nn2)CC1	.	.	77*
Fc1ccc(Nc2nc(NCCCn3ccnc3)nc3nc[nH]c23)cc1	.	.	29*
CC(=O)c1cccc(NC(=O)c2ccc(=O)n(Cc3ccccc3C)c2)c1	.	.	8
O=C(NCCn1ccc(-c2ccccn2)n1)[C@H]1CC(=O)N(c2ccccc2)C1	.	.	-4
O=C(CCc1ccccc1O)NN=Cc1ccc(Sc2cccc3cccnc23)o1	.	.	94*
CSc1ccc(/C=N/Nc2ccc(S(=O)(=O)Nc3ccccc3C(=O)O)cc2[N+](=O)[O-])cc1	.	.	i
Cc1ccccc1Nc1nc(N)nc(CN(C)c2ccccc2)n1	8	3	-5
Cc1nc2ccc(C(=O)N3CC(S(=O)(=O)C4CCCCC4)C3)cc2s1	.	.	-13
C[C@@H]1N=C2c3ccccc3N=C(SCC(=O)NCc3ccc(Cl)cc3)N2C1=O	.	.	1
COc1cccc2sc(N(CCCn3ccnc3)C(=O)c3ccco3)nc12	.	.	57*
COc1cc(-c2noc(CN3C(=O)COc4cc(Cl)ccc43)n2)cc(OC)c1OC	.	.	-6
O=[N+]([O-])c1cc(F)c(N2CCc3ccccc3C2)cc1N1CCCCCC1	.	.	65*
CC(C)NC(=O)CSc1ncc(-c2ccc(Cl)c(Cl)c2)n1-c1cccc(C(F)(F)F)c1	.	.	-10
SMILES	BJeLR lethal	SARS 3CLpro inh	SSB-PriA inh
O=c1ccc(-c2ccc([N+](=O)[O-])cc2)nn1-c1ccccc1	-7	0	-4
CCOc1ccccc1NC(=O)NCC1CCN(C(=O)c2ccncc2)CC1	.	.	-12
CCOC(=O)c1c(CSC(=N)N)n(C)c2cc(Br)c(OC(C)=O)cc12	-1	-2	2
O=C(Nc1ccon1)c1ccc(N2CCCCC2)c([N+](=O)[O-])c1	6	-3	2
CCOC(=O)c1c(C)[nH]c(N=Nc2ccccc2C)c1C	1	6	62*!
CN(C)S(=O)(=O)N1C2CCC1CC(S(=O)(=O)c1ccccc1)C2 (stereo unspecified)	.	.	-2
Cc1nnc(NC(=O)CSc2ccc(-c3ccccn3)nn2)s1	8	3	56*
CCNC(=S)NNC(=O)c1cc(-c2ccc(OCC)cc2)nc2ccccc12	54*	-8	8
CCN1CCN(C(=O)NCCn2ccnc2C2CC2)C(=O)C1=O	.	.	-11
COCCCNC(=S)N/N=C/c1ccccc1O	-12	0	.
COc1ccc(CCNC(=O)C(=O)Nc2cccc(N3CCCS3(=O)=O)c2)cc1OC	.	.	-2
O=C(c1c[nH]c2ccccc12)N1CCC(CSCc2ccco2)CC1	.	.	35*
COc1ccccc1NS(=O)(=O)c1ccc(NN=Cc2ccccc2OCC(=O)O)c([N+](=O)[O-])c1	.	.	42*
C=CCN1C(=O)C(Cc2ccccc2)S/C1=N/N=C\c1ccccc1 (stereo unspecified)	.	.	56*
O=C(N/N=C/c1cc(Cl)ccc1O)c1ccncc1	-4	3	.
Cn1cccc1C=NNC(=O)C1COc2ccc(C(C)(C)C)cc2O1 (stereo unspecified)	.	.	39*
O=[N+]([O-])c1ccc(Sc2nnnn2-c2ccccc2)c(Cl)c1	12	5	45*
CC(=O)OC1CC(OC2C(O)CC(OC3C(O)CC(OC4CCC5(C)C(CCC6C5CC(O)C5(C)C(C7=CC(=O)OC7)CCC65O)C4)OC3C)OC2C)OC(C)C1OC1OC(CO)C(O)C(O)C1O (stereo unspecified)	.	.	-9
Cc1cc(C)c2c(CCl)cc(=O)oc2c1	56*	0	-4
CCOC(=O)C1C(c2ccc(C)o2)NC(=O)NC1(O)C(F)(F)F (stereo unspecified)	8	-4	43*!
COc1ccc(-c2cnc(SCC(=O)Nc3nc(C(C)(C)C)cs3)n2Cc2ccco2)cc1	1	-7	25
COc1ccc(Cn2c(/C=C/c3ccccc3)nc3ccccc32)cc1	1	2	-67
CN(Cc1ccco1)Cc1ccc(O)c2ncccc12	.	.	-5
CN1C(=O)Cc2cc(NS(=O)(=O)c3ccccc3Cl)ccc21	.	.	10
COC1(CNC(=O)c2cnoc2C)Cc2ccccc2C1	.	.	-8
SMILES	BJeLR lethal	SARS 3CLpro inh	SSB-PriA inh
CC1CC(C)CN(c2oc(Cc3ccccc3)nc2C#N)C1 (stereo unspecified)	1	3	55*
Cn1cc(C(=O)N2CCCC2)cc(NC(=O)[C@H]2CC(=O)N(c3ccc(F)cc3)C2)c1=O	.	.	-4
O=c1[nH]c2c(c(=O)[nH]1)OCN(Cc1ccccc1)C2	.	.	-10
COc1ccc(-c2csc3c(=O)n(Cc4ccc(Cl)cc4)cnc23)cc1	.	.	-7
O=C(CSC1CCCC1)Nc1ccc2c(c1)CCCN2C(=O)c1ccccc1	.	.	-11
CCOc1ccc(NC(=O)CSc2ccc(-c3ccccn3)nn2)cc1	10	0	16
CN1CCCc2cc(CCNC(=O)COc3ccccc3)ccc21	.	.	70
CC(C)(C)n1ncc2c(=O)n(CCC(=O)Nc3cccnc3)cnc21	.	.	-9
COCc1nnc(NC(=O)c2ccc(S(=O)(=O)N3CCOCC3)cc2)o1	-3	-4	-12
O=C(Nc1cccs1)N1CCC(Oc2ccc(C(F)(F)F)cn2)CC1	.	.	3
COC(=O)C1CCN(C(=O)NC2CC(=O)N(c3ccc(OC)c(OC)c3)C2)CC1 (stereo unspecified)	.	.	-14
C/C(=N\NC(=O)c1ccccc1Cl)c1ccccn1	48	-5	.
CC(=O)c1c(C)[nH]c(C(=O)NC2CCSc3c(F)cccc32)c1C (stereo unspecified)	.	.	88*
O=C(NCCCn1ncccc1=O)c1cc2n(n1)CCCO2	.	.	-11
CCCCCc1cc(=O)oc2c(C(CCN3CCCC(C)C3)c3ccc(N(C)C)cc3)c(OC)cc(OC)c12 (stereo unspecified)	11	.	90*
CCCCC(=O)N/N=C/c1ccc(Sc2cccc3cccnc23)o1	-12	5	.
COC1(CNC(=O)NCCOc2ccccc2)CCSC1 (stereo unspecified)	.	.	3
COc1cc(Sc2ccc(C)cc2)c(OC)cc1N	-8	7	79*
CCCC(C)C(=O)Nc1nc(C)c(-c2csc(Nc3cc(OC)ccc3OC)n2)s1 (stereo unspecified)	7	2	47*
Clc1ccc(C2NCCn3cccc32)c(Cl)c1 (stereo unspecified)	.	.	13
CCCCc1ccc(-c2ccc(Br)cc2)nc1	-4	-3	-17
COc1ccccc1-n1cc(-c2ccccc2)[nH]c1=S	-5	0	-4
Cc1ccc(N2C(=O)c3ccccc3C2=O)cc1	16	3	-3
COc1cccc(CSc2nc(CC(=O)NCCc3ccccc3)cc(=O)[nH]2)c1	.	.	-10
O=C(CNS(=O)(=O)c1cccc(F)c1)N1CC[C@H](n2cc(-c3ccccc3)nn2)C1	.	.	-25
CCOC(=O)c1c(NS(=O)(=O)c2ccccc2)n(CCc2ccccc2)c2nc3ccccc3nc12	.	.	44
